Source: PubChem (The Scripps Research Institute Molecular Screening Center)
GPR151 ag: activators of human GPR151 | Q8TDV0 | PathHunter beta-arrestin GPR151 cells, luminescence | activation, % at 11.2 µM | actives 1% (n = 650,000); in the data active = activation above about 4.9%;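 note: 0% = median of compound wells and 100% = cells with positive control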
Target sequence (Q8TDV0 whole entry, looked up): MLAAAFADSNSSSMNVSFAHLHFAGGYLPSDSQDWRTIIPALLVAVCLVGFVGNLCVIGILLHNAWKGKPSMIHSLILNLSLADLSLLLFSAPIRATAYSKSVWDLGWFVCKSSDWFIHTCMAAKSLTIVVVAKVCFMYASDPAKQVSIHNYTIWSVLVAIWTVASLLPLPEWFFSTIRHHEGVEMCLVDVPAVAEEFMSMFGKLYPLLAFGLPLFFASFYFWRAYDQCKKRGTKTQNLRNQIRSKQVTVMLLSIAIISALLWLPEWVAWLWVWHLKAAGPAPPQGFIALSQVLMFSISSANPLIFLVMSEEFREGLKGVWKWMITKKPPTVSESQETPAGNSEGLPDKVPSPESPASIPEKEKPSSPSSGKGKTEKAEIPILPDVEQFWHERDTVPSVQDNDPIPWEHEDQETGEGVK
MITF inh: inhibitors of human MITF | O75030 | AlphaScreen MITF homodimerization, bead proximity signal | inhibition, % at 2.6 µM | actives 0.91% (n = 650,000); in the data active = inhibition above about 50%;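 note: 0% = vehicle wells with protein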
FBW7 activator: activators of human E3 ligase FBW7; AlphaScreen FBW7–phospho-cyclin E peptide binding, activator screen; normalized activity (activation), % at 26.1 µM; actives 0.13% (n = 650,000); in the data active = normalized activity above about 1.9%;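 note: purified mutant Fbw7 with reduced substrate affinity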
TEAD-YAP block: TEAD-YAP interaction inhibition; HEK-TIYL cells, TEAD-Gal4/YAP UAS-luciferase luminescence; inhibition, % at 9.12 µM; actives 1.4% (n = 640,000); AID 1259422; in the data active = inhibition above about 32%;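 note: 0% = median of test compound wells and 100% = reference inhibitor wells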
GPR151 confirm: confirmation of human GPR151 activators; GPR151 PathHunter beta-arrestin cells, luminescence, 90 min; % of EA-reagent control over plate median; activation, % at 11.2 µM; 6,700 tested, under 10 active; shares compounds with GPR151 ag;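 active = mean percent activation across replicates above the confirmation screen cutoff of 4.91%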
GPR119 counter: GPR119 activation, counter-screen for GPR151 activators. shares compounds with GPR151 ag. GPR119 PathHunter beta-arrestin cells, luminescence, 90 min; 0 = compound-well median, 100 = enzyme-acceptor control. activation, % at 11.2 µM. actives 0.3% (n = 6,700);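 active = mean percent activation in the counterscreen above 29.09%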;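 note: counterscreen on off-target GPR119 to flag nonselective hits from the GPR151 activator screen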
* hit, by the source's call; . = no result given; ! = a repeat was not active. This is a sample that favours compounds with a hit; in the whole collection about 3.5% have one here.

SMILES	GPR151 ag	MITF inh	FBW7 activator	TEAD-YAP block	GPR151 confirm	GPR119 counter
c1csc(-c2nnc(N3CCOCC3)c3ccccc23)c1	5.9*	5.0	0.1	6.2	0.2	2.3
C[C@@H](OCc1ccccc1)[C@@H]1NC(=O)[C@H]2CN(C(=O)c3cc(F)c(F)cc3F)CCN2C1=O	0.4	18.1	0.8	11.3	.	.
COc1ccc(C(NC(C)=O)c2cc(Cl)c3cccnc3c2O)cc1 (centres undefined)	5.1*	61.7*	-0.5	84.2*	0.0	-7.8
O=C(CCc1nnc(CCc2c[nH]c3ccccc23)o1)NCC1CC1	5.4*	3.3	-0.1	2.7	0.8	7.8
COc1ccc(NC(=O)Cn2nnc(-c3ccccc3NC(C)=O)n2)cc1	1.7	-8.1	0.1	5.4	.	.
CCCN1Cc2cc(Cl)ccc2OC(C)C1 (centres undefined)	-1.2	7.0	0.0	5.4	.	.
COc1ccc(CCNC(=O)c2cccnc2SCc2ccccc2F)cc1OC	0.3	-3.2	0.0	-6.2	.	.
CCN(CC)C(=O)CN1C(=O)C(O)(CC(=O)c2ccccc2)c2ccccc21 (centres undefined)	7.6*	11.3	0.7	5.2	0.1	0.8
Cc1ccc(C(=O)O)cc1-c1ccc(/C=C2/SC(=O)NC2=O)o1	0.9	7.6	-0.3	-4.6	.	.
Cc1ccn2cc(-c3ccc(NC(=O)c4ccc(Br)cc4)cc3)nc2n1	5.8*	-3.7	0.1	2.0	-1.1	-14.1
CC(=O)Oc1ccc2ccccc2c1/C=C1\N=C2CCCCCN2C1=O	-0.4	0.1	0.3	-52.1	.	.
N#Cc1ccc(CSc2nc(-c3ccccc3)c(-c3ccccc3)[nH]2)cc1	0.4	9.9	0.2	5.6	.	.
COc1cc(CN2CCC(N3CCCCC3)CC2)cc(OC)c1OC	0.7	0.7	0.0	-7.1	.	.
CC1CC(=O)N(c2ccc(N3CCCCCC3)c([N+](=O)[O-])c2)C1=O (centres undefined)	-0.7	-0.5	0.0	-6.2	.	.
C/C(=N/NC(=O)c1ccccc1)C1CC1	2.0	-7.6	0.5	-58.0	.	.
O=C(NCC(=O)N1CCN(c2ccccc2)CC1)c1c(F)cccc1F	6.0*	-2.9	-0.1	-9.5	0.9	9.1
CC(=O)CC(C)(C)S(=O)(=O)c1ccc(Cl)cc1	-0.1	13.9	0.2	-0.4	.	.
COc1ccc(NC(=S)N2CCC(N(C)C(C)C)CC2)cc1	5.9*	-2.8	0.0	-9.4	-1.0	-13.7
CC(=NCCCn1cnc2c1c(=O)n(C)c(=O)n2C)N(C)C	6.4*	13.7	0.0	-2.4	0.1	1.1
CC(=O)c1ccc(NC(=O)CN2CCN(Cc3nc4ccccc4n3C)CC2)cc1	6.3*	0.8	0.0	-3.2	-0.4	-3.2
COc1ccc(NC(=O)C(=O)NCc2ccncc2)cc1	5.1*	0.6	-0.1	4.1	-1.3	-13.7
COc1cc([N+](=O)[O-])ccc1NC(=O)N1CC(C)OC(C)C1 (centres undefined)	7.0*	-20.4	0.1	4.6	-0.4	1.0
CCOC(=O)C1C(=O)NC(SCC(=O)Nc2ccc(Br)cc2)=C(C#N)C1c1ccccc1OCC (centres undefined)	8.5*	-11.0	-0.1	-5.5	-0.1	11.1
CCOC(=O)c1cn[nH]c1/N=C(\C)c1c(C)[nH]n(-c2nc3ccccc3s2)c1=O	-9.0	5.8	0.0	-3.0	.	.
O=C1N(C2Cc3ccccc3C2)C[C@@H]2C[C@@H](c3cccc(-n4cccn4)c3)N3CCC[C@@]123	6.3*	-5.5	0.1	1.4	1.3	0.8
SMILES	GPR151 ag	MITF inh	FBW7 activator	TEAD-YAP block	GPR151 confirm	GPR119 counter
COc1ccc(NC(=O)COc2ccc(-c3ccccc3)cc2)c([N+](=O)[O-])c1	-0.5	8.6	0.0	4.5	.	.
CC(C)c1ccc(NC(=O)c2cc(S(=O)(=O)NCc3ccccc3)ccc2F)cc1	4.3	-4.8	-0.2	0.1	.	.
O=C(Nc1ccccc1)NC1c2ccccc2Oc2ccccc21	6.6*	2.1	-0.1	-14.1	-0.1	-2.0
CC(NC(=O)Nc1ccc(S(N)(=O)=O)cc1)(C(F)(F)F)C(F)(F)F	4.9*	22.1	-0.1	-1.9	-0.1	-4.7
O=C(CSc1nnc(NCc2ccccc2)s1)NC1CCCc2ccccc21 (centres undefined)	-0.7	0.9	-0.1	1.2	.	.
O=C(CNC(=O)c1cccc2ccccc12)NNC(=O)c1ccc(Cc2ccccc2)cc1	0.2	-3.4	-0.1	-27.4	.	.
CCN1CCC(N(Cc2ccco2)C(=O)NC2CCCC2)CC1	5.0*	-5.7	-0.1	-0.5	0.8	-3.9
CCC(C)NC(=O)Cn1nc(-c2ccccc2)ccc1=O (centres undefined)	8.5*	7.0	-0.1	4.5	-0.1	-1.0
CC1(C)C(=O)OC(c2ccccc2F)C2(CCCCC2)C1=O (centres undefined)	5.3*	4.0	-0.1	0.9	-0.2	-4.8
Cc1nc2ccccn2c1-c1csc(Nc2cccc(Cl)c2C)n1	0.0	0.9	-0.3	20.6	.	.
O=C(CCN1C(=O)C2C3C=CC(C3)C2C1=O)N1CCN(c2ccccc2F)CC1 (centres undefined)	5.1*	12.8	0.0	2.7	-0.3	-6.2
CCn1nc(C)c(CNCc2cn[nH]c2-c2ccc(OC)c(F)c2)c1C	5.4*	10.1	0.2	6.7	0.0	-5.4
COc1cc2nc(Nc3cccc(N(C)C)c3)nc(Nc3ccc(N4CCOCC4)cc3)c2cc1OC	0.4	13.6	-0.5	5.4	.	.
O=C(c1c(F)cccc1F)N1CCN(S(=O)(=O)c2ccc(Br)cc2)CC1	6.1*	4.8	-0.5	-14.1	0.4	13.3
Cc1cc(S(=O)(=O)N2CCCC(CNC(=O)c3cc4ccccc4[nH]3)C2)c(C)s1 (centres undefined)	6.2*	8.5	-0.2	-0.1	0.2	-1.6
Cc1cc(C)nc(N2CCN(S(=O)(=O)c3ccccc3C(F)(F)F)CC2)n1	0.2	-35.9	0.0	-5.4	.	.
CCN(CC)c1nc(NCc2cccc(C(F)(F)F)c2)nc(Nc2ccc(C(F)(F)F)cc2)n1	0.4	8.4	0.1	6.0	.	.
CS(=O)(=O)N1CCC(C(=O)N2CCC(O)(c3ccccn3)CC2)CC1	11.0*	0.3	0.1	-10.2	1.4	13.8
O=C1CCCN1CCn1cnc2c(NCc3ccccc3)nc(Nc3ncccn3)nc21	1.3	-7.3	-0.2	1.0	.	.
COc1ccc(CCC(=O)N2CCC3(CC2)CC3C(=O)Nc2ccccc2)cc1OC (centres undefined)	1.4	-6.9	-0.1	-6.2	.	.
CC1CC(C)CN(C(=O)CN2C(=O)NC(Cc3ccccc3)(Cc3ccccc3)C2=O)C1 (centres undefined)	5.0*	2.2	-0.1	9.4	-0.1	13.4
COc1cccc(/C=N\NC(=O)c2ccc(=O)[nH]n2)c1OC	2.8	-5.4	0.1	-1.3	.	.
COc1ccc(C(=O)Oc2c(CN3CCOCC3)cc(Cl)c3cccnc23)cc1OC	-1.0	0.4	-0.1	0.2	.	.
CCc1c(C)sc(NC(=S)Nc2cnccn2)c1C(=O)OC	5.9*	4.0	-0.1	-8.6	-1.0	-13.6
COc1ccc(N2CCN(c3nccnc3NS(C)(=O)=O)CC2)cc1	-1.4	11.1	-0.2	-4.0	.	.
